Data as given in PubChem BioAssay.
Where “and” joins values, the source holds several entries; their conditions need not be identical. Equal entries are not always repeated. A number with no mark means an inactive call. Calls of active or inactive are those of the source. Rule as the data show it, unless noted: active = inhibition above about 25%; inactive = the rest.

Test system: not listed separately
Assay: repression of VP16-driven luciferase reporter – cell-based, luminescence, high throughput, counter-screen for SRC1 inhibitor project (AID 588824)
Conditions: cell-based VP16 transactivation luciferase luminescence; at 3.6 µM; hits give high values

Row | Structure (SMILES) | inhibition
1 | COc1ccc(N(C(=O)CCl)C(C(=O)NC2CCCCC2)c2cccnc2)cc1 (stereo not drawn) | 51.5% (active)
2 | O=S(=O)(Nc1cc(Sc2ncn[nH]2)c(O)c2ccccc12)c1ccccc1 | 4.9%
3 | COCC(C)n1c(C)cc(C(=O)COC(=O)c2cccn2C)c1C (stereo not drawn) | -61%
4 | Brc1ccc2ncnc(Nc3ccc(N4CCOCC4)cc3)c2c1 | 35.3% (active)
5 | CC1CCN(C2=NC(=O)/C(=C/c3ccccc3F)S2)CC1 | -40.4%
6 | CC(=C/c1ccccc1)/C=N/n1c(-c2ccncc2)n[nH]c1=S | 51.6% (active)
7 | COCCn1c(C)cc(C2=NNC(=NC3CC3)SC2)c1C | 86.1% (active)
8 | CC(=O)/C(N=Nc1ccc2c(c1)OCCO2)=C(\C)O | -66.6%
9 | c1ccc(CCc2nn3c(-c4ccncc4)nnc3s2)cc1 | 41.1% (active)
10 | COCCn1c(C)cc(C(=O)COc2ccc(C)nc2[N+](=O)[O-])c1C | -5.22%
11 | COc1ccc(-c2cc(=O)oc3c(C)c(O)ccc23)cc1 | 26.4% (active)
12 | N#CC(C#N)c1ccnc2ccccc12 | 38.3% (active)
13 | Nc1ncnc(N2CCc3ccccc32)c1[N+](=O)[O-] | 61.2% (active)
14 | CN1CCN(c2ccc(NC(=O)N3CCc4ccccc43)cc2)CC1 | -20.3%
15 | CS(=O)(=O)N(CCC#N)Cc1ccc(/C=C2\C(=O)Nc3ccccc32)o1 | 29.3% (active)
16 | O=C(NC1CCCCC1)C(c1cccnc1)N(C(=O)CCl)c1ccc(F)cc1 (stereo not drawn) | 65.1% (active)
17 | C=C1C(=O)O[C@H]2C[C@H]1[C@@H](OC(C)=O)C/C(C)=C/CC/C(C)=C\CC[C@]2(C)O | 49.1% (active)
18 | Cc1cc(N2CCOCC2)c2c(N)c(Br)cc(C)c2n1 | 60.3% (active)
19 | Nc1ncccc1C(=O)OCC(=O)N1CCN(S(=O)(=O)c2ccc(Cl)cc2)CC1 | 20.6%
20 | Cc1nc(SCC(=O)Nc2nc3ccccc3s2)c(C#N)c(C)c1C | 83.2% (active)

Row | Structure (SMILES) | inhibition
21 | CC(C)(CO)CNc1ccn2nccc2n1 | 41% (active)
22 | CCN(CC)c1ccc(/C=N/Nc2nc(C)cc(=O)[nH]2)c(O)c1 | 74.3% (active)
23 | CCOc1cc(/C=C2\COc3ccccc3C2=O)cc(Br)c1OCC(=O)N(C)C | 39.2% (active)
24 | CCOc1ccc(Nc2ncnc3ccc([N+](=O)[O-])cc23)cc1 | 53.7% (active)
25 | Nc1ccc(-c2nc3c(Cl)cc(N)cc3[nH]2)cc1 | -17.4%
26 | Cn1nc(C(F)(F)F)c(C#N)c1N1CCN(c2ccccc2)CC1 | 19.3%
27 | CC1=C(C(=O)OCc2ccc3c(c2)OCO3)C(c2ccc(O)c([N+](=O)[O-])c2)NC(=O)N1 (stereo not drawn) | 35.7% (active)
28 | Cc1ccc(-n2c(C)c([N+](=O)[O-])c3ccc(O)c(CN(C)C)c32)cc1 | 49.5% (active)
29 | COc1ccc(-n2c(C)c([N+](=O)[O-])c3ccc(O)c(CN4CCCCC4)c32)cc1 | 39.5% (active)
30 | CCN(CC)Cc1c(O)ccc2c([N+](=O)[O-])c(C)n(-c3ccc(OC)cc3)c12 | 54.7% (active)
31 | Cc1cc(C(=O)CN2C(=O)c3ccccc3S2(=O)=O)c(C)n1C(C)C | 12.9%
32 | NNC(=O)c1cc2ccccc2cc1O | 19.3%
33 | CC(C)(C)OC(=O)NCCCCCNC(=O)c1nc[nH]c1C(=O)NCCCCCNC(=O)OC(C)(C)C | 35.1% (active)
34 | Cc1cc(Sc2nnc(/N=C/N(C)C)s2)c2ccccc2n1 | 33.8% (active)
35 | COc1cccc(NC(=O)Nc2nc(-c3ccc(OC)c(OC)c3)cs2)c1 | 74% (active)
36 | CCCN(CC(=O)Nc1ccccc1C)C(=O)CCl | 53.4% (active)
37 | CC(=O)c1sc(NC(=O)C2(F)C(F)(F)C(F)(F)C(F)(F)C(F)(F)C2(F)F)nc1C | 84.5% (active)
38 | c1ccc(CNc2ncnc3ccccc23)cc1 | 34.9% (active) and 44% (active)
39 | Cc1ccc(Sc2c(C=O)c3ccccc3n2C)cc1 | 46.9% (active)

Test system: transactivating tegument protein VP16 (Human herpesvirus 1)
Assay: compounds suppressing VP16-driven luciferase signal – cell-based, luminescence, single concentration, counter-screen for SRC2 inhibitor project (AID 652007; in the data active = inhibition above about 36%)
Conditions: cell-based VP16 transactivation luciferase reporter, at 8.9 µM, hits give high values

Row | Structure (SMILES) | inhibition
40 | COc1ccc(N(C(=O)CCl)C(C(=O)NC2CCCCC2)c2cccnc2)cc1 (stereo not drawn) | 68.8% (active)
41 | O=S(=O)(Nc1cc(Sc2ncn[nH]2)c(O)c2ccccc12)c1ccccc1 | 16.2%
42 | COCC(C)n1c(C)cc(C(=O)COC(=O)c2cccn2C)c1C (stereo not drawn) | 48.1% (active)
43 | Brc1ccc2ncnc(Nc3ccc(N4CCOCC4)cc3)c2c1 | -2.24%
44 | CC1CCN(C2=NC(=O)/C(=C/c3ccccc3F)S2)CC1 | -74.3%
45 | CC(=C/c1ccccc1)/C=N/n1c(-c2ccncc2)n[nH]c1=S | 6.14%
46 | COCCn1c(C)cc(C2=NNC(=NC3CC3)SC2)c1C | 90.8% (active)
47 | CC(=O)/C(N=Nc1ccc2c(c1)OCCO2)=C(\C)O | -9.49%
48 | c1ccc(CCc2nn3c(-c4ccncc4)nnc3s2)cc1 | 1.28%
49 | COCCn1c(C)cc(C(=O)COc2ccc(C)nc2[N+](=O)[O-])c1C | 23.8%
50 | COc1ccc(-c2cc(=O)oc3c(C)c(O)ccc23)cc1 | -7.99%
51 | N#CC(C#N)c1ccnc2ccccc12 | 4.65%
52 | Nc1ncnc(N2CCc3ccccc32)c1[N+](=O)[O-] | 9.34%
53 | CN1CCN(c2ccc(NC(=O)N3CCc4ccccc43)cc2)CC1 | -18.3%
54 | CS(=O)(=O)N(CCC#N)Cc1ccc(/C=C2\C(=O)Nc3ccccc32)o1 | 4.75%
55 | O=C(NC1CCCCC1)C(c1cccnc1)N(C(=O)CCl)c1ccc(F)cc1 (stereo not drawn) | 64.5% (active)
56 | C=C1C(=O)O[C@H]2C[C@H]1[C@@H](OC(C)=O)C/C(C)=C/CC/C(C)=C\CC[C@]2(C)O | 34.3%
57 | Cc1cc(N2CCOCC2)c2c(N)c(Br)cc(C)c2n1 | -7.31%
58 | Nc1ncccc1C(=O)OCC(=O)N1CCN(S(=O)(=O)c2ccc(Cl)cc2)CC1 | -4.99%
59 | Cc1nc(SCC(=O)Nc2nc3ccccc3s2)c(C#N)c(C)c1C | 92.1% (active)

Row | Structure (SMILES) | inhibition
60 | CC(C)(CO)CNc1ccn2nccc2n1 | -7.15%
61 | CCN(CC)c1ccc(/C=N/Nc2nc(C)cc(=O)[nH]2)c(O)c1 | -39.4%
62 | CCOc1cc(/C=C2\COc3ccccc3C2=O)cc(Br)c1OCC(=O)N(C)C | 44.5% (active)
63 | CCOc1ccc(Nc2ncnc3ccc([N+](=O)[O-])cc23)cc1 | -19.7%
64 | Nc1ccc(-c2nc3c(Cl)cc(N)cc3[nH]2)cc1 | 28.1%
65 | Cn1nc(C(F)(F)F)c(C#N)c1N1CCN(c2ccccc2)CC1 | 4.83%
66 | CC1=C(C(=O)OCc2ccc3c(c2)OCO3)C(c2ccc(O)c([N+](=O)[O-])c2)NC(=O)N1 (stereo not drawn) | 20.7%
67 | Cc1ccc(-n2c(C)c([N+](=O)[O-])c3ccc(O)c(CN(C)C)c32)cc1 | 2.96%
68 | COc1ccc(-n2c(C)c([N+](=O)[O-])c3ccc(O)c(CN4CCCCC4)c32)cc1 | 4.57%
69 | CCN(CC)Cc1c(O)ccc2c([N+](=O)[O-])c(C)n(-c3ccc(OC)cc3)c12 | 15.8%
70 | Cc1cc(C(=O)CN2C(=O)c3ccccc3S2(=O)=O)c(C)n1C(C)C | 29.6%
71 | NNC(=O)c1cc2ccccc2cc1O | 16.4%
72 | CC(C)(C)OC(=O)NCCCCCNC(=O)c1nc[nH]c1C(=O)NCCCCCNC(=O)OC(C)(C)C | 24.2%
73 | Cc1cc(Sc2nnc(/N=C/N(C)C)s2)c2ccccc2n1 | -8.53%
74 | COc1cccc(NC(=O)Nc2nc(-c3ccc(OC)c(OC)c3)cs2)c1 | 89.7% (active)
75 | CCCN(CC(=O)Nc1ccccc1C)C(=O)CCl | 65.6% (active)
76 | CC(=O)c1sc(NC(=O)C2(F)C(F)(F)C(F)(F)C(F)(F)C(F)(F)C2(F)F)nc1C | 4.16%
77 | c1ccc(CNc2ncnc3ccccc23)cc1 | 14%
78 | Cc1ccc(Sc2c(C=O)c3ccccc3n2C)cc1 | 7.13%
